{"source": "PubChem BioAssay AID2113", "about": "(National Center for Advancing Translational Sciences (NCATS), 2009)", "note": "Inconclusive results are not listed. Values without a mark were called inactive. The source made the active and inactive calls. Calls come from the whole dose curve; as a rule, active = well fitted curve in either direction with a large enough effect; inconclusive = small, poorly fitted or top-dose-only effect; inactive = no such curve, though single readings can be large or run the other way. Potency is the fitted concentration of half-maximal effect.", "data": [{"target": "Lysosomal alpha-glucosidase (Homo sapiens) (UniProt P10253)", "assay": "Confirmation of Inhibitors and Activators of Human alpha-Glucosidase From Spleen Homogenate;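 for Potency: fluorescence of 4-methylumbelliferone released from a fluorogenic glucopyranoside substrate at pH 5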; for activity change, both directions: 0% is about no effect", "conditions": "alpha-glucosidase enzyme activity; series mostly up to 60.5 µM; activity change, both directions: at the top concentration", "in_short": "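Fluorogenic assay using human spleen homogenate (1 ug) as enzyme source with 1 mM 4-methylumbelliferyl-alpha-D-glucopyranoside, pH 5.0 citrate buffer, 40 min at 37 C. 4-MU read (Ex 365/Em 440) after NaOH/glycine stop; AC50 from Hill fits.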", "values": [{"smiles": "CC1(CCc2ccc3c(c2)OCO3)NC(=O)c2ccccc2N1", "note": "(stereo not given)", "activity change, both directions": "4.52% [at 31.5 µM]"}, {"smiles": "COC(=O)c1ccccc1S(=O)(=O)N1CCOCC1", "activity change, both directions": "-14%"}, {"smiles": "CCOC(=O)N1CCN(c2cc(N(C)CCO)c([N+](=O)[O-])c3nonc23)CC1", "activity change, both directions": "-2.42%"}, {"smiles": "CCc1sc(-c2cc3cccc(OC)c3oc2=O)nc1-c1cc(C)ccc1C", "Potency": "15.8 µM (active)"}, {"smiles": "COc1cccc(S(=O)(=O)N2CCOCC2)c1", "activity change, both directions": "-0.379%"}, {"smiles": "O=S(=O)(c1ccc(O)cc1)N1CCOCC1", "activity change, both directions": "-3.67%"}, {"smiles": "Cc1ccc(N=Nc2c(N)nn(-c3ccccc3)c2N)cc1", "activity change, both directions": "4.65%"}, {"smiles": "Cc1ccc(-c2nc(-c3cc4cc(Cl)ccc4oc3=O)sc2C)cc1", "activity change, both directions": "5.44%"}, {"smiles": "COc1ccc(C(=O)NC2(C(F)(F)F)C(=O)Nc3c2c(=O)[nH]c(=O)n3CCc2ccc(OC)c(OC)c2)cc1", "note": "(stereo not given)", "activity change, both directions": "-0.6% [at 31.5 µM]"}, {"smiles": "O=S(=O)(c1ccccc1)N1CCN(S(=O)(=O)c2ccccc2)CC1", "activity change, both directions": "4.23%"}, {"smiles": "CCCN1CNc2c(c(=O)[nH]c(=O)n2CCc2ccc(OC)c(OC)c2)C1", "Potency": "17.8 µM (active)"}, {"smiles": "O=C(CC(c1ccccc1)c1cc(Br)ccc1O)NCCN1CCOCC1", "note": "(stereo not given)", "activity change, both directions": "4.56% [at 31.5 µM]"}, {"smiles": "COc1ccc(CCn2c3c(c(=O)[nH]c2=S)CN(C(C)C)CN3)cc1OC", "Potency": "44.7 µM (active)"}, {"smiles": "COc1ccc(CCc2c[nH]c(=O)c3cncnc23)cc1OC", "activity change, both directions": "0.974%"}, {"smiles": "N#Cc1cccc(S(=O)(=O)N2CCOCC2)c1", "activity change, both directions": "-2.48%"}, {"smiles": "COc1cc2c(cc1OC)-c1cc(OCc3ccccc3Cl)nc(=O)n1CC2", "activity change, both directions": "-3.52% [at 31.5 µM]"}, {"smiles": "O=C(Nc1ccccc1)C1CCN(S(=O)(=O)c2ccccc2)CC1", "activity change, both directions": "0.601%"}, {"smiles": "Cc1ccc(S(=O)(=O)N2CCN(CC(=O)N/N=C\\c3ccccn3)CC2)cc1", "activity change, both directions": "-32.6%"}, {"smiles": "CC(=O)Nc1ccc(S(=O)(=O)/N=C2/NC(=O)/C(=C\\c3ccco3)S2)cc1", "activity change, both directions": "1.22% [at 31.5 µM]"}, {"smiles": "O=C(c1ccc2ccccc2c1)N1CCN(S(=O)(=O)c2ccccc2)CC1", "activity change, both directions": "-1.67%"}]}]}
